Experimental data published in PubChem BioAssay AID1159580 (chemical genetic matrix, 2015).
In all, about 5,500 compounds went through this assay and about 2,000 (36%) were called active. About 18% were inconclusive and are not listed. No stated cut-off is given here; in the data, active means normalized growth mostly below about 0.91 (no sharp cut-off); inconclusive means no clear call, values can overlap the other calls; inactive means mostly above about 0.92. The list shows a part of the results.

Test: chemical genetic growth profiling, strain panel (AID 1159580);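 further: tested at 20 µM; growth read once vehicle control cultures reached saturation at 30 °C; 1 = growth at the plate median or of vehicle wells; lower values mean less growth of the strain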
Settings: growth OD

Measured: normalized growth

Cc1cc(O)c2c(c1O)C(=O)c1c(O)cc(C)c(O)c1C2=O
inactive: S. cerevisiae deletion strains, locus YJR075W, strain HOC1, hits give low values 1.01 | S. cerevisiae deletion strains, locus YKL009W, strain mrt4, hits give low values 1.05 | S. cerevisiae deletion strains, locus YKL068W, hits give low values 0.995 | S. cerevisiae deletion strains, locus YKL085W, strain MDH1 (second series), hits give low values 1.01 | S. cerevisiae deletion strains, locus YKL085W, strain MDH1, hits give low values 1.01 | S. cerevisiae deletion strains, locus YKL160W, strain elf1, hits give low values 0.985 | S. cerevisiae deletion strains, locus YKL190W, strain CNB1, hits give low values 0.984 | S. cerevisiae deletion strains, locus YKR001C, strain vps1, hits give low values 0.971 | S. cerevisiae deletion strains, locus YKR026C, strain gcn3, hits give low values 0.979 | S. cerevisiae deletion strains, locus YKR091W, strain srl3, hits give low values 0.968 | S. cerevisiae deletion strains, locus YLL001W, strain dnm1, hits give low values 0.966 | S. cerevisiae deletion strains, locus YLL026W, hits give low values 0.988 | S. cerevisiae deletion strains, locus YLL041C, strain sdh2, hits give low values 0.981 | S. cerevisiae deletion strains, locus YLR027C, strain aat2, hits give low values 0.966 | S. cerevisiae deletion strains, locus YLR058C, strain SHM2, hits give low values 0.93 | S. cerevisiae deletion strains, locus YLR102C, strain apc9, hits give low values 0.999 | S. cerevisiae deletion strains, locus YLR113W, strain HOG1, hits give low values 1.03 | S. cerevisiae deletion strains, locus YLR221C, strain rsa3, hits give low values 0.948 | S. cerevisiae deletion strains, locus YLR258W, strain gsy2, hits give low values 0.977 | S. cerevisiae deletion strains, locus YLR262C, strain YPT6 (second series), hits give low values 0.887 | S. cerevisiae deletion strains, locus YLR262C, strain YPT6, hits give low values 0.675 | S. cerevisiae deletion strains, locus YLR268W, strain sec22, hits give low values 0.964 | S. cerevisiae deletion strains, locus YLR320W, strain mms22, hits give low values 0.965 | S. cerevisiae deletion strains, locus YLR330W, strain CHS5, hits give low values 0.956 | S. cerevisiae deletion strains, locus YLR342W, strain FKS1 (second series), hits give low values 0.981 | S. cerevisiae deletion strains, locus YLR342W, strain FKS1, hits give low values 0.98 | S. cerevisiae deletion strains, locus YLR357W, strain rsc2, hits give low values 0.976 | S. cerevisiae deletion strains, locus YLR370C, strain arc18, hits give low values 0.987 | S. cerevisiae deletion strains, locus YLR371W, strain rom2, hits give low values 1 | S. cerevisiae deletion strains, locus YLR384C, strain iki3, hits give low values 0.962 | S. cerevisiae deletion strains, locus YLR418C, strain cdc73, hits give low values 1.02 | S. cerevisiae deletion strains, locus YML016C, strain PPZ1, hits give low values 0.958 | S. cerevisiae deletion strains, locus YML032C, strain rad52, hits give low values 0.974 | S. cerevisiae deletion strains, locus YML124C, strain tub3, hits give low values 0.997 | S. cerevisiae deletion strains, locus YMR058W, strain fet3, hits give low values 0.923 | S. cerevisiae deletion strains, locus YMR078C, strain ctf18, hits give low values 0.981 | S. cerevisiae deletion strains, locus YMR125W, strain sto1, hits give low values 0.99 | S. cerevisiae deletion strains, locus YMR129W, hits give low values 0.981 | S. cerevisiae deletion strains, locus YMR205C, strain PFK2, hits give low values 0.993 | S. cerevisiae deletion strains, locus YMR223W, strain ubp8, hits give low values 0.989 | S. cerevisiae deletion strains, locus YMR231W, strain pep5, hits give low values 0.959 | S. cerevisiae deletion strains, locus YMR263W, strain SAP30, hits give low values 1.01 | S. cerevisiae deletion strains, locus YMR307W, strain GAS1, hits give low values 0.778 | S. cerevisiae deletion strains, locus YNL067W, strain RPL9B, hits give low values 0.991 | S. cerevisiae deletion strains, locus YNL071W, strain lat1, hits give low values 0.984 | S. cerevisiae deletion strains, locus YNL128W, strain TEP1, hits give low values 0.96 | S. cerevisiae deletion strains, locus YNL153C, strain GIM3, hits give low values 0.965 | S. cerevisiae deletion strains, locus YNL183C, strain NPR1, hits give low values 0.951 | S. cerevisiae deletion strains, locus YNL209W, strain ssb2, hits give low values 0.969 | S. cerevisiae deletion strains, locus YNL233W, strain BNI4, hits give low values 0.982 | S. cerevisiae deletion strains, locus YNL248C, strain rpa49, hits give low values 0.95 | S. cerevisiae deletion strains, locus YNL250W, strain rad50, hits give low values 0.974 | S. cerevisiae deletion strains, locus YNL271C, strain bni1, hits give low values 0.987 | S. cerevisiae deletion strains, locus YNL298W, strain CLA4, hits give low values 0.98 | S. cerevisiae deletion strains, locus YNL307C, strain MCK1, hits give low values 1.01 | S. cerevisiae deletion strains, locus YNL322C, strain KRE1 (second series), hits give low values 0.944 | S. cerevisiae deletion strains, locus YNL322C, strain KRE1, hits give low values 0.984 | S. cerevisiae deletion strains, locus YNR049C, strain mso1, hits give low values 0.965 | S. cerevisiae deletion strains, locus YNR052C, strain pop2, hits give low values 0.98 | S. cerevisiae deletion strains, locus YOL012C, strain htz1 1.11 | S. cerevisiae deletion strains, locus YOL147C, strain pex11, hits give low values 1 | S. cerevisiae deletion strains, locus YOR001W, strain rrp6, hits give low values 0.962 | S. cerevisiae deletion strains, locus YOR061W, strain CKA2, hits give low values 0.934 | S. cerevisiae deletion strains, locus YOR069W, strain VPS5, hits give low values 0.975 | S. cerevisiae deletion strains, locus YOR070C, strain gyp1, hits give low values 0.972 | S. cerevisiae deletion strains, locus YOR080W, strain dia2, hits give low values 0.974 | S. cerevisiae deletion strains, locus YOR083W, strain WHI5, hits give low values 0.964 | S. cerevisiae deletion strains, locus YOR106W, strain vam3, hits give low values 0.937 | S. cerevisiae deletion strains, locus YOR136W, strain idh2, hits give low values 1.01 | S. cerevisiae deletion strains, locus YOR144C, strain elg1, hits give low values 0.988 | S. cerevisiae deletion strains, locus YOR184W, strain ser1, hits give low values 1.02 | S. cerevisiae deletion strains, locus YOR231W, strain MKK1, hits give low values 0.996 | S. cerevisiae deletion strains, locus YOR265W, strain rbl2, hits give low values 0.971 | S. cerevisiae deletion strains, locus YOR270C, strain vph1, hits give low values 0.841 | S. cerevisiae deletion strains, locus YOR290C, strain snf2, hits give low values 0.914 | S. cerevisiae deletion strains, locus YOR316C, strain cot1, hits give low values 0.997 | S. cerevisiae deletion strains, locus YPL051W, strain arl3, hits give low values 0.953 | S. cerevisiae deletion strains, locus YPL055C, strain LGE1, hits give low values 1.01 | S. cerevisiae deletion strains, locus YPL078C, strain atp4, hits give low values 0.982 | S. cerevisiae deletion strains, locus YPL106C, strain sse1, hits give low values 0.953 | S. cerevisiae deletion strains, locus YPL240C, strain hsp82, hits give low values 0.98 | S. cerevisiae deletion strains, locus YPL241C, strain CIN2, hits give low values 0.995 | S. cerevisiae deletion strains, locus YPL256C, strain CLN2, hits give low values 0.993 | S. cerevisiae deletion strains, locus YPR119W, strain clb2, hits give low values 0.986 | S. cerevisiae deletion strains, locus YPR141C, strain kar3, hits give low values 0.978 | S. cerevisiae deletion strains, locus YPR163C, strain tif3, hits give low values 1 | S. cerevisiae deletion strains, locus YPR167C, strain met16, hits give low values 0.989 | S. cerevisiae deletion strains, strain wtn01, hits give low values 0.998 | S. cerevisiae strains, strain wild type, hits give low values 0.989
active: S. cerevisiae deletion strains, locus YLR039C, strain RIC1, hits give low values 0.635 | S. cerevisiae deletion strains, locus YML120C, strain ndi1, hits give low values 0.912 | S. cerevisiae deletion strains, locus YOL006C, strain TOP1, hits give low values 0.491
